Sampled rows, rich in hits. Any-hit rate of the full collection: about 5.2%.
NadD inh: blocks S. aureus nicotinate mononucleotide adenylyltransferase; purified NadD enzyme, colorimetric absorbance read-out; inhibition, % at 20 µM; hit rate 0.78% among 360,000; in the data active = inhibition above about 26%
Vif imaging: blocks HIV Vif function; HEK293T cells, Vif self-association by quenched fluorescence, imaging, 24 h; inhibition, % at 7.49 µM; hit rate 0.35% among 340,000; AID 602346; in the data active = inhibition above about 50%, passing the limit was not always enough
NR3A LBD binder: NR3A (human) ligand-binding domain modulation; hit rate 2.5% among 340,000; AID 1259313; NR3A LBD differential scanning fluorimetry, Tm shift; 0% = protein alone, 100% = glycine-bound protein; Tm shift relative to glycine control, % at 25 µM;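 active = melting temperature shift of at least 10% of the positive control shift, at one fixed dose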
esBAF inh: blocks esBAF chromatin remodeling in mouse ES cells; Bmi1-luciferase knock-in reporter, 24 h; 100% = twice the neutral-well signal; reporter increase, % at 12.5 µM; hit rate 2% among 350,000; AID 602393; in the data active = activation above about 40%;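 note: a rise in the Bmi1 reporter signal indicates esBAF inhibition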
SKN-1 block: blocks SKN-1 activity in C. elegans. C. elegans VP596 Pgst-4::GFP/RFP ratio, acrylamide-induced, 24 h. inhibition, % at 21.8 µM. hit rate 0.49% among 360,000;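 active = interference check ratio from 0.5 to 1.5 plus GFP to RFP signal ratio inhibition reaching or exceeding a fixed threshold, cut at about 30% in these data, passing the limit was not always enough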
SMARCA2 act: increases SMARCA2 function in MMTV reporter cells; MG213 cells, MMTV-luciferase reporter, dexamethasone, overnight; activation, % at 9.1 µM; hit rate 1% among 370,000; in the data active = activation above about 7.8%
SMARCA2 act conf: SMARCA2 activation, confirmation screen | shares compounds with SMARCA2 act | hit rate 30% among 3,500 | MG213 cells, MMTV-luciferase with dexamethasone, luminescence, overnight; MG213 cells expressing E1A, Rb sequestered; DMSO wells 0%, reference activator 100% | activation, % at 9.1 µM;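 active = activation above its plate's cutoff, the mean activation of tested wells plus 3 SD, cut at about 7.9% in these data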
GAL4-VP16 Luc: counter-screen for SMARCA2 activators: GAL4-VP16 luciferase reporter activation; shares compounds with SMARCA2 act; HEK293 GAL4-VP16 pG5luc reporter, luciferase luminescence; scaled: DMSO wells 0%, SAHA wells 100%; activation, % at 9.1 µM; hit rate 41% among 3,500; AID 686939;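 active = activation above the solvent-only control well mean plus 3 SD, averaged across control plates, cut at about 5.2% in these data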
A number is an active result.

C[C@H]1CN([C@@H](C)CO)C(=O)c2cc(NC(=O)CCC(F)(F)F)ccc2O[C@@H]1CN(C)C(=O)NC1CCCCC1 was read as esBAF inh inactive.
`CC(=O)NCCc1ccc(C(=O)COC(=O)c2cccs2)cc1` gave NadD inh inactive, esBAF inh inactive, SKN-1 block inactive, SMARCA2 act 8.6, SMARCA2 act conf 9.8 and GAL4-VP16 Luc inactive.
For COCC#Cc1ccc2c(c1)O[C@@H](CN(C)S(=O)(=O)c1ccc(C)cc1)[C@@H](C)CN([C@H](C)CO)S2(=O)=O the results were esBAF inh inactive.
`CCCc1cc(C(=O)Nc2ccc(C)cc2)no1` gave NadD inh inactive, Vif imaging inactive, NR3A LBD binder inactive, esBAF inh 73.2, SKN-1 block inactive, SMARCA2 act 11.6, SMARCA2 act conf inactive and GAL4-VP16 Luc 6.9.
For COc1ccc(-c2cc(=O)c3cc(OC)ccc3o2)cc1 the results were NadD inh inactive, Vif imaging inactive, NR3A LBD binder inactive, esBAF inh inactive, SKN-1 block inactive, SMARCA2 act 9.8, SMARCA2 act conf inactive and GAL4-VP16 Luc 7.0.
For CC(C)NC(=O)N1C[C@H]2[C@@H](c3ccccc31)[C@@H](CO)N2C(=O)c1ccc(F)cc1 the results were esBAF inh inactive.
Cc1csc(NC(=O)c2nc3nccc(C)n3n2)n1 was read as NadD inh inactive, Vif imaging inactive, NR3A LBD binder inactive, esBAF inh inactive, SKN-1 block inactive, SMARCA2 act 8.6, SMARCA2 act conf inactive and GAL4-VP16 Luc inactive.
For COc1ccccc1CNC(=O)Cc1ccc(OC)c(OC)c1 the results were NadD inh inactive, Vif imaging inactive, NR3A LBD binder inactive, esBAF inh inactive, SKN-1 block inactive and SMARCA2 act inactive.
`COCC(=O)Nc1ccc2c(c1)C(=O)N(C)C[C@@H](OC)[C@@H](C)CN(C(=O)c1cnccn1)[C@@H](C)CO2` gave esBAF inh inactive.
O=C(C[C@@H]1C=C[C@@H](NC(=O)c2ccccc2)[C@H](CO)O1)Nc1ccc(-c2ccccc2)cc1 was read as esBAF inh inactive.
Screening CCCCn1c(CN(Cc2ccccc2)Cc2ccccc2)nc2c1c(=O)n(C)c(=O)n2C returned NadD inh inactive, Vif imaging inactive, NR3A LBD binder 25, esBAF inh inactive, SKN-1 block inactive, SMARCA2 act 9.8, SMARCA2 act conf inactive and GAL4-VP16 Luc inactive.
`COc1ccc2cc3cc(C(=O)NCCc4ccc(OC)c(OC)c4)oc3nc2c1` gave NadD inh inactive, Vif imaging inactive, NR3A LBD binder inactive, esBAF inh inactive, SKN-1 block inactive and SMARCA2 act inactive.
For CC(=O)NC(CC(=O)NC1CCCc2ccccc21)c1ccccc1 (centres undefined) the results were NadD inh inactive, Vif imaging inactive, NR3A LBD binder inactive, esBAF inh inactive, SKN-1 block inactive, SMARCA2 act 8.0, SMARCA2 act conf inactive and GAL4-VP16 Luc inactive.
For CC(C)NC(=O)NCC[C@@H]1CC[C@@H](NC(=O)CCN2CCCCC2)[C@H](CO)O1 the results were esBAF inh inactive.
For O=C(CSc1ncc(-c2ccccc2)[nH]1)Nc1cccc(O)c1 the results were NadD inh inactive, Vif imaging inactive, NR3A LBD binder inactive, esBAF inh inactive, SKN-1 block inactive and SMARCA2 act inactive.
For Cc1ccc(S(=O)(=O)Nc2ccc3c4c(cccc24)CC3)c(C)c1 the results were NadD inh inactive, Vif imaging inactive, NR3A LBD binder inactive, esBAF inh inactive, SKN-1 block inactive and SMARCA2 act inactive.
For Cc1occc1C(=O)N/N=C/C1=C(N2CCOCC2)C(=C\c2ccc(Cl)cc2Cl)/CC1 the results were NadD inh inactive, Vif imaging inactive, NR3A LBD binder inactive, esBAF inh inactive, SKN-1 block inactive, SMARCA2 act 12, SMARCA2 act conf inactive and GAL4-VP16 Luc inactive.
Screening CCCN(CCC)CCCNC(=O)c1cc2c(=O)[nH]c3ccccc3c2n1C returned NadD inh inactive, Vif imaging inactive, NR3A LBD binder inactive, SKN-1 block inactive and SMARCA2 act inactive.
FC(F)(F)c1ccc(-c2nc3ccccc3s2)cc1 was read as NadD inh inactive, Vif imaging inactive, esBAF inh inactive, SKN-1 block inactive and SMARCA2 act inactive.
COc1ccc(C(=O)OCC(=O)c2ccc3c(c2)NC(=O)CO3)cc1OC was read as NadD inh inactive, Vif imaging inactive, NR3A LBD binder inactive, esBAF inh inactive, SKN-1 block inactive, SMARCA2 act 8.6, SMARCA2 act conf inactive and GAL4-VP16 Luc inactive.
`COc1ccc(NC(=O)N(C)C[C@@H]2Oc3ccc(NC(=O)Nc4ccccc4)cc3C(=O)N([C@@H](C)CO)C[C@@H]2C)cc1` gave esBAF inh inactive.
Screening C[C@@H]1CN([C@@H](C)CO)C(=O)c2cc(-c3ccncc3)cnc2O[C@H]1CN(C)S(=O)(=O)c1ccc(F)cc1 returned esBAF inh inactive.
COc1cc2[nH]c(=O)n3nc(-c4ccccc4)nc3c2cc1OC was read as NadD inh inactive, Vif imaging inactive, NR3A LBD binder inactive and SKN-1 block inactive.
Screening CCOC(=O)c1ccc(NC(=S)N(CCN(C)C)C(C)c2ccncc2)cc1 (centres undefined) returned NadD inh inactive, NR3A LBD binder inactive, esBAF inh inactive, SKN-1 block inactive, SMARCA2 act 11, SMARCA2 act conf inactive and GAL4-VP16 Luc inactive.
CC1CCCN(C(=O)COC(=O)c2ccc3[nH]c4c(c3c2)CCCC4)C1 (centres undefined) was read as NadD inh inactive, Vif imaging inactive, NR3A LBD binder inactive, SKN-1 block inactive, SMARCA2 act 8.1, SMARCA2 act conf inactive and GAL4-VP16 Luc inactive.
Screening N/C(=N\OC(=O)c1cccs1)c1cccc([N+](=O)[O-])c1 returned NadD inh inactive, Vif imaging inactive, NR3A LBD binder inactive, esBAF inh 75, SKN-1 block inactive, SMARCA2 act 11, SMARCA2 act conf inactive and GAL4-VP16 Luc 6.5.
For CSc1nc2ccccc2n1CC(=O)Nc1ccccc1 the results were NadD inh inactive, NR3A LBD binder inactive, esBAF inh inactive, SKN-1 block inactive and SMARCA2 act inactive.
Screening c1csc(-c2nc(-c3ccc(-c4ccon4)s3)no2)c1 returned NadD inh inactive, Vif imaging inactive, NR3A LBD binder inactive, SKN-1 block 46, SMARCA2 act 8.9, SMARCA2 act conf inactive and GAL4-VP16 Luc 9.7.
Screening COc1ccc(C(=O)N2C(=S)NC(=O)/C2=C\c2ccc(C)cc2)cc1 returned NadD inh inactive, Vif imaging inactive, NR3A LBD binder inactive, SKN-1 block inactive, SMARCA2 act 12.7, SMARCA2 act conf inactive and GAL4-VP16 Luc inactive.
Cc1cc(OCC(=O)OCC(=O)NC2CCCC2)ccc1Cl was read as NadD inh inactive, Vif imaging inactive, NR3A LBD binder inactive, esBAF inh inactive, SKN-1 block inactive, SMARCA2 act 11.3, SMARCA2 act conf inactive and GAL4-VP16 Luc inactive.
